Consider 9 molecules from PubChem BioAssay (Tox21).

Results filed as inconclusive are left out. The source holds several records for some structures; these can differ, active in one and inactive in another. The source made the active and inactive calls. Unless noted, calls come from the whole dose curve; as a rule, active = well fitted curve in the direction sought with a large enough effect in the repeat runs; inconclusive = weak or mixed curves; inactive = no such curve, though single readings can be large; an effect the other way counts as inactive or inconclusive.

The nature of experiment [1]: qHTS assay to identify aromatase inhibitors - cell viability counter screen (AID 743084).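 Note: cells stimulated with testosterone during compound exposure; nearly all actives have a fitted effect of over 55% in size.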
Experiment [2] addresses Aryl hydrocarbon receptor (Homo sapiens) (UniProt P35869). Nature of the experiment: qHTS assay to identify small molecule that activate the aryl hydrocarbon receptor (AhR) signaling pathway (AID 743085).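 For activation: HG2L7.5c1 human HepG2 liver cells with stably integrated DRE-driven firefly reporter; series mostly up to about 70 µM.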 Note: nearly all actives have a fitted effect of over 15% in size. Note: potency is the fitted concentration of half-maximal effect. In short, it runs like this:
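Cell line HG2L7.5c1 (human hepatoma, 20× DRE-luc). Plated, 5 h 37C, compound/DMSO added, 24 h 37C. CellTiter-Fluor 30 min 37C → fluorescence; then ONE-Glo 30 min RT → luminescence.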
(In general: In qHTS, concentration-response curves come from the screen itself.)

Experiment [3] is described as follows: qHTS assay to identify small molecule that activate the aryl hydrocarbon receptor (AhR) signaling pathway - cell viability counter screen (AID 743086).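 Note: HepG2 liver cells carrying the AhR DRE luciferase reporter; series mostly up to about 70 µM; nearly all actives have a fitted effect of over 45% in size.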 Put shortly:
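HepG2-AhR-luc (HG2L7.5c1) cells, 4000/well, were preincubated 5 h at 37C, exposed to compound in qHTS format for 24 hr at 37C, then given CellTiter-Fluor for 30 min; viability was read as fluorescence in the reporter wells.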

Experiment [4] has as its target Peroxisome proliferator-activated receptor gamma (Homo sapiens) (UniProt P37231). Nature of the experiment: qHTS assay to identify small molecule agonists of the peroxisome proliferator-activated receptor gamma (PPARg) signaling pathway (AID 743094; active = well fitted activation curve with a large enough effect in the signal ratio in the repeat runs, not every such curve was filed as active; the % refers to the signal ratio). In short, it runs like this: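 Agonism was assessed in a beta-lactamase reporter system, HEK293H cells with a stably integrated UAS-bla construct under PPARg control; the 17 h treatment at 37C preceded a 1 h room-temperature FRET substrate read.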

A short description of experiment [5]: qHTS assay to identify small molecule antagonists of the peroxisome proliferator-activated receptor gamma (PPARg) signaling pathway - cell viability counter screen (AID 743194). Note: nearly all actives have a fitted effect of over 55% in size. In short, it runs like this:
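PPARg-UAS-bla HEK293H cells were plated, rested 5 h at 37 C, then treated with compounds plus rosiglitazone (50 nM final) for 17 h at 37 C; viability was then read by CellTiter-Glo luminescence after 30 min at room temperature.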

The nature of experiment [6]: qHTS assay for small molecule agonists of the antioxidant response element (ARE) signaling pathway (AID 743202; active = well fitted activation curve with a large enough effect in the signal ratio in the repeat runs, not every such curve was filed as active; the % refers to the signal ratio). In short, it runs like this: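 Following a 16 h, 37 C exposure of reporter HepG2 cells (ARE-driven beta-lactamase, 2,000 cells/well) to compounds, FRET substrate was applied for 2 h at room temperature and fluorescence intensity recorded.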
Experiment [7] can be described thus: qHTS assay for small molecule agonists of the antioxidant response element (ARE) signaling pathway - cell viability counter screen (AID 743203; calls by dose curve; note: nearly all actives have a fitted effect of over 55% in size). In short, it runs like this: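 ATP content via CellTiter-Glo luminescence served as the viability measure. Cells: ARE-bla HepG2, 2,000 per well. Exposure: 16 hrs, 37C/5% CO2.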
Experiment [8] is described as follows: qHTS assay to identify small molecule agonists of the peroxisome proliferator-activated receptor delta (PPARd) signaling pathway - cell viability counter screen (AID 743211). Note: nearly all actives have a fitted effect of over 55% in size. Put shortly:
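HEK293H PPARd-bla, 3000 cells/well; 5 h preincubation 37C/5% CO2; cpd in DMSO, 17 h 37C; B/G FRET substrate 2 h RT; CellTiter-Glo 30 min RT, luminescence.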

Experiment [9] can be described thus: qHTS assay to identify small molecule antagonists of the peroxisome proliferator-activated receptor delta (PPARd) signaling pathway - cell viability counter screen (AID 743213). Note: nearly all actives have a fitted effect of over 50% in size. Put shortly:
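In this counter screen, HEK293H cells carrying a UAS-beta-lactamase reporter are co-treated with test compounds and 300 nM L165041 (final) for 17 h at 37 C; cell viability is quantified by CellTiter-Glo luminescence.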

Experiment [10] has as its target Peroxisome proliferator-activated receptor delta (Homo sapiens) (UniProt Q03181). The experiment is described as follows: qHTS assay to identify small molecule antagonists of the peroxisome proliferator-activated receptor delta (PPARd) signaling pathway (AID 743215; active = well fitted inhibition curve with a large enough effect in the signal ratio in the repeat runs, not every such curve was filed as active; the % refers to the signal ratio;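 note: cells stimulated with agonist L165041 at 300 nM final during compound exposure; series mostly up to about 62 µM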). Put shortly:
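Here, a reporter line (HEK293H, beta-lactamase under a UAS) measures PPARd signaling. Compounds are tested against agonist L165041 at 300 nM final concentration over 17 h at 37 C, with fluorescence read after substrate.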

Experiment [11] deals with Bile acid receptor (Homo sapiens) (UniProt Q96RI1). The experiment is described as follows: qHTS assay to identify small molecule antagonists of the farnesoid-X-receptor (FXR) signaling pathway (AID 743217; active = well fitted inhibition curve with a large enough effect in the signal ratio in the repeat runs, not every such curve was filed as active; the % refers to the signal ratio). Put shortly:
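Test compounds are pin-transferred onto FXR-bla HEK 293T cells, then chenodeoxycholic acid is added at 50 uM final. After 16 h at 37 °C, LiveBLAzer B/G substrate is applied for 2 h at room temperature and fluorescence read.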

For experiment [12] the target is unchanged. Nature of the experiment: qHTS assay to identify small molecule agonists of the farnesoid-X-receptor (FXR) signaling pathway (AID 743220; active = well fitted activation curve with a large enough effect in the signal ratio in the repeat runs, not every such curve was filed as active; the % refers to the signal ratio; note: potency is the fitted concentration of half-maximal effect). In short, it runs like this: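 FXR-UAS-bla HEK 293T cells carrying a UAS-driven beta-lactamase reporter were plated for 5 h at 37C/5% CO2, then exposed to DMSO-dissolved Tox21 10K compounds for 16 h at 37C. A LiveBLAzer B/G FRET substrate was loaded for 2 h at room temperature before fluorescence reading.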

A short description of experiment [13]: qHTS assay to identify small molecule antagonists of the farnesoid-X-receptor (FXR) signaling pathway - cell viability counter screen (AID 743221; active = well fitted cell-killing curve with a large enough effect in the repeat runs, not every such curve was filed as active; note: nearly all actives have a fitted effect of over 50% in size). In short, it runs like this: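 Luminescence from CellTiter-Glo measures cytotoxicity in GeneBLAzer FXR-UAS-bla HEK 293T cells. Cells were exposed to compounds with 50 uM chenodeoxycholic acid (final) for 16 h at 37 C, in wells also used for the reporter readout.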

Experiment [14] concerns the target Vitamin D3 receptor (Homo sapiens) (UniProt P11473). Nature of the experiment: qHTS assay to identify small molecule agonists of the vitamin D receptor (VDR) signaling pathway (AID 743222; calls by dose curve). In short, it runs like this: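 Tox21 cell reporter format: VDR-bla line, 16 h compound exposure in 5% CO2 at 37C, then fluorescence intensity after 2 h with LiveBLAzer B/G FRET substrate.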

Experiment [15] in a line: qHTS assay for small molecule activators of the heat shock response signaling pathway - cell viability counter screen (AID 743209). Note: nearly all actives have a fitted effect of over 50% in size. Put shortly: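 Compounds dissolved in DMSO were added to overnight-plated HSE-bla HeLa cells and left 5 h at 37 C. Cell viability was quantified by luminescence using CellTiter-Glo.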
Experiment [16] concerns the target Peroxisome proliferator-activated receptor delta (Homo sapiens) (UniProt Q03181). The experiment is described as follows: qHTS assay to identify small molecule agonists of the peroxisome proliferator-activated receptor delta (PPARd) signaling pathway (AID 743212; calls by dose curve). Put shortly:
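Beta-lactamase reporter read by fluorescence (LiveBLAzer B/G FRET, 2 h, room temperature). Test agents, in DMSO, incubated at 37 C with PPARd-bla HEK293H cells.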

The nature of experiment [17]: qHTS assay to identify small molecule agonists of the farnesoid-X-receptor (FXR) signaling pathway - cell viability counter screen (AID 743218). Note: nearly all actives have a fitted effect of over 45% in size. In short, it runs like this: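 Quantitative HTS counter screen measuring ATP-based viability via CellTiter-Glo luminescence in HEK 293T cells carrying a UAS-driven beta-lactamase reporter, after 16 h compound exposure at 37 C.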

In experiment [18] the target is Vitamin D3 receptor (Homo sapiens) (UniProt P11473). Nature of the experiment: qHTS assay to identify small molecule antagonists of the vitamin D receptor (VDR) signaling pathway (AID 743223; active = well fitted inhibition curve with a large enough effect in the signal ratio in the repeat runs, not every such curve was filed as active; the % refers to the signal ratio). Put shortly: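 Antagonist mode uses 1alpha,25-dihydroxyvitamin D3 at 3 nM final as stimulus. VDR-bla cells receive compounds in DMSO, incubate 16 h at 37C, then a beta-lactamase FRET substrate for 2 h at room temperature before fluorescence measurement.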

Experiment [19] is described as follows: qHTS assay for small molecule activators of the heat shock response signaling pathway (AID 743210; active = well fitted activation curve with a large enough effect in the signal ratio in the repeat runs, with a control signal flat, not every such curve was filed as active; the % refers to the signal ratio; note: series mostly up to about 63 µM). In short, it runs like this: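 Heat shock element–beta-lactamase HeLa reporter cells; qHTS with compounds for 5 h at 37 C; detection by FRET substrate fluorescence after 2.5 h at RT.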

Sequence of Peroxisome proliferator-activated receptor delta (Homo sapiens) (Q03181 whole entry, looked up): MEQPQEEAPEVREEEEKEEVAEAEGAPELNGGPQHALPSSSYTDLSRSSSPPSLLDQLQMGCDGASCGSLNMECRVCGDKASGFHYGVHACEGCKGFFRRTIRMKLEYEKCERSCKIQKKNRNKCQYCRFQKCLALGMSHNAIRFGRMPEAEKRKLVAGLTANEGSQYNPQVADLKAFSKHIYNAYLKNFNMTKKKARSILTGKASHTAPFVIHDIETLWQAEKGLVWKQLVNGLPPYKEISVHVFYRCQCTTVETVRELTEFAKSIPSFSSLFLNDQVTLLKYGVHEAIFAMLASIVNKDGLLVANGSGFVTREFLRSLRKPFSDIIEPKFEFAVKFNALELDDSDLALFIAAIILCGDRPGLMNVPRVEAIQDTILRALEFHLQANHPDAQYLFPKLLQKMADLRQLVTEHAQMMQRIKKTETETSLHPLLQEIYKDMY
Sequence of Aryl hydrocarbon receptor (Homo sapiens) (P35869 whole entry, looked up): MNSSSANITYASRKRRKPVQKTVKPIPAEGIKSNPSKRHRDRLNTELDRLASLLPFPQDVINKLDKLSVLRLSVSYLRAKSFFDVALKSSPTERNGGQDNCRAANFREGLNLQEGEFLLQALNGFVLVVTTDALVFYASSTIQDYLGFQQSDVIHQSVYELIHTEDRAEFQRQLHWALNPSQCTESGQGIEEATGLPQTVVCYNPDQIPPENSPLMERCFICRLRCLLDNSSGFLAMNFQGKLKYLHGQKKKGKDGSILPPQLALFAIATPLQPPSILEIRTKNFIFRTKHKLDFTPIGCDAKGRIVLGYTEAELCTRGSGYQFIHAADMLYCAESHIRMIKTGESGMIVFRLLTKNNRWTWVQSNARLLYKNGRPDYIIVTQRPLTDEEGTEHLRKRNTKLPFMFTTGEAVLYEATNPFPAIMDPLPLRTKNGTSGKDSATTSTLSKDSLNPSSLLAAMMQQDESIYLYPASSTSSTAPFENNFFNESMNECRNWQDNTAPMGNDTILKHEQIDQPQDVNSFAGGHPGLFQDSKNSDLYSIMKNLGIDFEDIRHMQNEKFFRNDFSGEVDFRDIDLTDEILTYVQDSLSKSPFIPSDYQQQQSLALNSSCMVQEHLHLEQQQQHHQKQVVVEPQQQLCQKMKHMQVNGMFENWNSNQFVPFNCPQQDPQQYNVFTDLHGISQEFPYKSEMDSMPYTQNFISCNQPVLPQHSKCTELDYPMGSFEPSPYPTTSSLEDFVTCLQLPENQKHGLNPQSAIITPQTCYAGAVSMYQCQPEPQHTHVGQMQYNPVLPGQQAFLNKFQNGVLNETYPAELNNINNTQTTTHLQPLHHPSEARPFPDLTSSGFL
Sequence of Peroxisome proliferator-activated receptor gamma (Homo sapiens) (P37231 whole entry, looked up): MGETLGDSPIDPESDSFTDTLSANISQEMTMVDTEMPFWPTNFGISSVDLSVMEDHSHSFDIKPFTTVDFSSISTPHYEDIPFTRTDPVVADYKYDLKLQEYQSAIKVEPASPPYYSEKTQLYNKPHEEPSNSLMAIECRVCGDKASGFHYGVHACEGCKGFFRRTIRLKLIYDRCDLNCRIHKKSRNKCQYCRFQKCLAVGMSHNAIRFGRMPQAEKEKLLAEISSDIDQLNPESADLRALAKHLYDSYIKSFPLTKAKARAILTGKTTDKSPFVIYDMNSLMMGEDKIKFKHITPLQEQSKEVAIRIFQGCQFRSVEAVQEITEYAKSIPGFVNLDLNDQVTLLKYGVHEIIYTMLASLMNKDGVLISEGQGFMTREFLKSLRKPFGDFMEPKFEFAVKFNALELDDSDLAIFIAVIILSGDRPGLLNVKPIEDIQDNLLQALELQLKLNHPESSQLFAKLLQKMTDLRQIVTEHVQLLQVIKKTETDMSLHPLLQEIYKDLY
Sequence of Bile acid receptor (Homo sapiens) (Q96RI1 whole entry, looked up): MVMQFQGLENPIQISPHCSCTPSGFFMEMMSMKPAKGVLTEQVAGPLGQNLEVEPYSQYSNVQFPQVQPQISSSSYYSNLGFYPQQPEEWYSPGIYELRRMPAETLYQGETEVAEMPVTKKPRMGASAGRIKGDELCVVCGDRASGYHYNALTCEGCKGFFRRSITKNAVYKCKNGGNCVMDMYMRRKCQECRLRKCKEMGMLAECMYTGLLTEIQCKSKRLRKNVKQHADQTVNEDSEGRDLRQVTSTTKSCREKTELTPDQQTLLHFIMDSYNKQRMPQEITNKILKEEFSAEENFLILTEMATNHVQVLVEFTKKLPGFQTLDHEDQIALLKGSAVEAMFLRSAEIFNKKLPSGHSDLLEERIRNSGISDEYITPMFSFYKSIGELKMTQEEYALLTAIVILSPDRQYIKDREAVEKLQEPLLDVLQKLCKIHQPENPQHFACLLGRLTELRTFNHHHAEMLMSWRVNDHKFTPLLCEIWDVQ
Sequence of Vitamin D3 receptor (Homo sapiens) (P11473 whole entry, looked up): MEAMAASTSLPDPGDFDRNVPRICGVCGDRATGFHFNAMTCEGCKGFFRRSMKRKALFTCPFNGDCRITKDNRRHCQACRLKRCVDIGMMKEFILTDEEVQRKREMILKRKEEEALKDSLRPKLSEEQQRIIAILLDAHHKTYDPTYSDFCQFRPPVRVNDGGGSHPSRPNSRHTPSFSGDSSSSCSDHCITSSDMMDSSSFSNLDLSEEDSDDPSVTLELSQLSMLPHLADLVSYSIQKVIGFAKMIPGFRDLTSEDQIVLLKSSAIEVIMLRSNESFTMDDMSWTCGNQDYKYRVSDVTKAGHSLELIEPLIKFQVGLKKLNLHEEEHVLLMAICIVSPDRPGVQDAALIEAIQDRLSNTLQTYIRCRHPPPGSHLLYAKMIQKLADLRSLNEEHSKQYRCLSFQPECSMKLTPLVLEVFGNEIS

As for `CC(=O)OC(C)OC(=O)C(C)c1ccc(-c2ccccc2)c(F)c1` (stereo unspecified), the Potency entry in experiment [1], in experiment [2], in experiment [3], in experiment [6], in [11] and in experiment [12] was “inactive” in each case. The outcome in [4], in [5], in experiment [7], in experiment [8], in experiment [9] and in experiment [10] was inactive. In addition, the outcome in [13] and in experiment [14] was inactive.
Take `Oc1cn2c(n1)Nc1ccc(Cl)c(Cl)c1C2`: the Potency result in experiment [1], in [3] and in experiment [17] was “inactive” each time. Also, in experiment [2], the Potency was 23.7 µM (active) and inactive. Also, the molecule was called inactive in [4], in experiment [5], in experiment [7], in experiment [15], in experiment [8] and in experiment [16]. For the same molecule, the result in experiment [9], in experiment [10], in [13], in [14] and in experiment [18] was inactive.
With `NS(=O)(=O)c1ccc(NC(=O)CCC(=O)O)cc1`, the Potency entry in [1], in [2], in experiment [3], in experiment [6], in [11] and in experiment [17] was “inactive” throughout. Also, in [12], the Potency entry is “inactive”. In addition, the molecule was classed as inactive in experiment [4], in [5], in experiment [7], in experiment [15], in experiment [19] and in experiment [8]. Besides, the molecule was classed as inactive in [16], in experiment [9], in experiment [13] and in [14].
Turning to `CCCCCCCCCCCCCC`, the Potency result in experiment [1], in experiment [2], in experiment [3] and in [17] was “inactive” each time. Further, the molecule was classed as inactive in experiment [4], in experiment [5], in experiment [7], in experiment [15], in [8] and in [9]. Further, the call in [13], in experiment [14] and in experiment [18] was inactive.
On to `CC(C)CC(C)CC(C)CC(C)COC(=O)c1ccccc1C(=O)OCC(C)CC(C)CC(C)CC(C)C` (stereo unspecified), for which the Potency entry in experiment [1], in [2], in [3], in experiment [11], in experiment [17] and in experiment [12] was “inactive” each time. Moreover, the result in experiment [4], in experiment [5], in [7], in experiment [15], in [19] and in [8] was inactive. Further, the outcome in [9], in experiment [10] and in [13] was inactive.
`COc1ccc2c(c1)C(=O)N(CCc1ccc(S(=O)(=O)NC(=O)NC3CCCCC3)cc1)C(=O)C2(C)C`: the Potency entry in experiment [1], in experiment [2], in [3] and in [17] was “inactive” in each case. The result in experiment [4], in experiment [5], in experiment [7], in experiment [15], in experiment [8] and in [9] was inactive. Besides, the molecule was called inactive in experiment [10], in experiment [13] and in experiment [18]. In addition, the Potency in experiment [12] is 26.6 µM (active).
For the molecule `C=C(C)C(=O)OCCN(CC)CC`, the Potency result in [1], in experiment [2], in experiment [3] and in [17] was “inactive” in each case. The molecule was called inactive in experiment [4], in experiment [5], in experiment [7], in experiment [19], in [8] and in experiment [16]. Besides, the molecule was classed as inactive in experiment [10], in [13], in [14] and in experiment [18].
On to `N#Cc1ccc(C(=O)O)cc1`, for which the Potency entry in [1], in [2], in experiment [3], in experiment [6], in experiment [17] and in experiment [12] was “inactive” in each case. Further, the molecule was classed as inactive in [4], in experiment [5], in experiment [7], in [15], in experiment [19] and in [8]. For the same molecule, the result in experiment [9], in experiment [13], in experiment [14] and in experiment [18] was inactive.
On to `CCCCN`, for which the Potency result in experiment [1], in experiment [2], in [3] and in [6] was “inactive” each time. For the same molecule, the molecule was called inactive in experiment [4], in experiment [5], in experiment [7], in [15], in [8] and in [16]. The result in experiment [9], in [13] and in experiment [14] was inactive.
